PubChem BioAssay (Tox21)
Where “and” joins values, the source holds several entries; their conditions need not be identical. Equal entries are not always repeated. Records with an inconclusive call do not appear. A call without a number means that no potency is given here. Calls of active or inactive are those of the source. Calls come from the whole dose curve; as a rule, active = well fitted activation curve with a large enough effect in the repeat runs; inconclusive = weak or mixed curves; inactive = flat fitted curve, though single readings scatter.

Experiment: A CellTox Green Cytotoxicity Assay to monitor cytotoxicity in HEK293 cells - 24 hour (AID 1224875); note: nearly all actives have a fitted effect of over 45% in size
Conditions: CellTox Green fluorescence; series mostly up to 76.8 µM
Excerpt: National Center for Advancing Translational Sciences [NCATS]
NIH Chemical Genomics Center [NCGC]
U.S. Environmental Protection Agency [EPA]
National Institutes of Environmental Health Sciences [NIEHS]
National Toxicology Program [NTP]
Cell-based models are critical for drug discovery. Determining the natural cytotoxic effects resulting from test compounds is an essential research activity. A CellTox Green Cytotoxicity Assay to monitor cytotoxicity in real time of continues cell culture during 40 hours of the compound treatment was used to screen Tox21 10K library compounds in Hek293 cells. CellTox Green Cytotoxicity Assay is a nonlytic, homogeneous, biofluorescent method to measure cytotoxicity in cell culture after experimental manipulation. The assay system uses a proprietary asymmetric cyanine dye that is excluded from viable cells but preferentially stains the dead cell's DNA. […] Viable cells produce no appreciable increases in fluorescence. Therefore, the fluorescence signal produced by the binding interaction with dead cell DNA is proportional to cytotoxicity.
The mixture of Hek293 cell suspension and reagents were dispensed at 600cells/6 ul/well in 1536-well tissue culture treated black solid bottom plates using a Multidrop dispenser. After the assay plates were incubated at a 37 C/5% CO2 incubator for 5 hours, 23 nL of compounds dissolved in DMSO, positive and negative controls was transferred to the assay plate by a pintool work station. The plates were incubated at 37 C for 40 hours. The fluorescence intensity were measured at 0h, 8h, 16h, 24h, 32h and 40h time points using ViewLux plate reader during compound treatment.
Potency is the fitted concentration of half-maximal effect.

Question: Which Potency does the source give for `CC1=CP(=O)(c2ccccc2)CC1` (stereo not given) here?
Answer: Its Potency is “inactive”.

Question: Which Potency does the source give for `C/C=C/c1ccc(OC)c(OC)c1` here?
Answer: The Potency was “inactive”.

Question: For `COCC(=O)O[C@]1(CCN(C)CCCc2nc3ccccc3[nH]2)CCc2cc(F)ccc2[C@@H]1C(C)C`, which Potency is on record?
Answer: The Potency was 21.3 µM (active).

Question: For `NCCCCCCNCCCCCCN`, which Potency is on record?
Answer: Its Potency is “inactive”.

Question: For `CC[N+](CC)(CC)Cc1ccccc1`, which Potency is on record?
Answer: The Potency was “inactive”.

Question: With `COC(=O)CC#N` as the compound, how does the Potency read?
Answer: Its Potency is “inactive”.

Question: With `CC1CNCC(C)O1` (stereo not given) as the compound, how does the Potency read?
Answer: The Potency was “inactive”.

Question: Which Potency does the source give for `CCc1c(C(=O)O)c(=O)cnn1-c1ccc(Cl)cc1` here?
Answer: The Potency was “inactive”.

Question: For `c1ccc(Nc2cccc3ccccc23)cc1`, which Potency is on record?
Answer: Its Potency is “inactive”.

Question: With `O=S(O)O` as the compound, how does the activity change read?
Answer: The activity change was -0.851% [at 15.8 µM, active compounds read high] (inactive).

Question: Which Potency does the source give for `CCCCCCCC/C=C\CCCCCCCC(=O)OCCOC(=O)CCCCCCC/C=C\CCCCCCCC` here?
Answer: Its Potency is “inactive”.

Question: Which Potency does the source give for `CCCCCCCCCCCCCc1ccccc1` here?
Answer: The Potency was “inactive”.

Question: Which Potency does the source give for `CCN(CC)c1cccc(C)c1` here?
Answer: The Potency was “inactive”.

Question: For `N#CSCSc1nc2ccccc2s1`, which Potency is on record?
Answer: The Potency was 11 µM (active).

Question: With `C=C(C)CCCC` as the compound, how does the Potency read?
Answer: Its Potency is “inactive”.

Question: With `CCCCOc1ccc(C(=O)CCN2CCCCC2)cc1` as the compound, how does the Potency read?
Answer: Its Potency is 16.9 µM (active).

Question: For `C[C@@H]1CC[C@H]2C(C)(C)[C@H]3C[C@@]12CC[C@@]3(C)O`, which Potency is on record?
Answer: Its Potency is 38.8 µM (active).

Question: With `CCOB(OCC)OCC` as the compound, how does the Potency read?
Answer: Its Potency is “inactive”.

Question: For `CC(C)c1ccccc1N`, which Potency is on record?
Answer: Its Potency is “inactive”.

Question: Which Potency does the source give for `O=C1OC(OC(=O)c2cccnc2Nc2cccc(C(F)(F)F)c2)c2ccccc21` (stereo not given) here?
Answer: The Potency was “inactive”.

Question: With `COc1cc(C(C)C)c2c(c1)S(=O)(=O)N(COc1cc(=O)n3cccc(OCCN4CCCCC4)c3n1)C2=O` as the compound, how does the activity change read?
Answer: The activity change was 0.172% [at 15.8 µM, active compounds read high] (inactive).

Question: With `Brc1ccccn1` as the compound, how does the Potency read?
Answer: The Potency was “inactive”.

Question: Which Potency does the source give for `CCOC(=O)[C@@](C)(N)Cc1ccc(O)c(O)c1` here?
Answer: Its Potency is “inactive”.

Question: Which Potency does the source give for `CCCCCCCCCCCCOC(=O)c1cc(O)c(O)c(O)c1` here?
Answer: Its Potency is 54.7 µM (active) and 49 µM (active).

Question: With `CN(C)CCN1CCOCC1` as the compound, how does the Potency read?
Answer: The Potency was “inactive”.

Question: For `O=C1NC2CCCCN2C12CCN(CCCN1c3ccccc3CCc3ccc(Cl)cc31)CC2` (stereo not given), which Potency is on record?
Answer: The Potency was 19 µM (active).

Question: With `O=C1NCCN1CCN1CCC(c2cn(-c3ccc(F)cc3)c3ccc(Cl)cc23)CC1` as the compound, how does the Potency read?
Answer: Its Potency is 23.9 µM (active).

Question: For `COc1ccccc1C=O`, which Potency is on record?
Answer: Its Potency is “inactive”.

Question: With `CN(C)CCOC(c1ccccc1)c1ccccc1` (tested in a mixture with another compound) as the compound, how does the Potency read?
Answer: The Potency was “inactive”.

Question: For `Cn1cnc2ncnc(N)c21`, which Potency is on record?
Answer: Its Potency is “inactive”.

Question: Which Potency does the source give for `Oc1ccc(-c2ccc(O)cc2)cc1` here?
Answer: Its Potency is “inactive”.

Question: With `CC(C)(C)c1cc(CCC(=O)NCCCCCCNC(=O)CCc2cc(C(C)(C)C)c(O)c(C(C)(C)C)c2)cc(C(C)(C)C)c1O` as the compound, how does the Potency read?
Answer: The Potency was “inactive”.

Question: Which Potency does the source give for `C[Si](C)O[Si](C)C` here?
Answer: The Potency was “inactive”.

Question: Which Potency does the source give for `C=CC(C)C#N` (stereo not given) here?
Answer: The Potency was “inactive”.

Question: For `CC(=O)Oc1ccc(C2(c3ccc(OC(C)=O)cc3)Oc3ccccc3NC2=O)cc1`, which Potency is on record?
Answer: The Potency was “inactive”.

Question: For `O=Nc1ccc(NO)cc1`, which Potency is on record?
Answer: Its Potency is “inactive”.

Question: With `COC(=O)NCCC[Si](OC)(OC)OC` as the compound, how does the Potency read?
Answer: Its Potency is “inactive”.

Question: For `CCCCCCOc1cc(C)c(O)c(C)c1C`, which Potency is on record?
Answer: The Potency was 44.2 µM (active).

Question: Which Potency does the source give for `CCCCCCCOC(=O)c1ccccc1C(=O)OCCCCCCC` here?
Answer: The Potency was “inactive”.

Question: For `OCCN1CN(CCO)CN(CCO)C1`, which Potency is on record?
Answer: The Potency was “inactive”.
